The text below walks through data of PubChem BioAssay (Tox21).

Inconclusive results are not listed. Values without a mark were called inactive. Calls of active or inactive are those of the source. Calls follow the shape of the dose curve; as a rule, active = well fitted inhibition curve with a large enough effect in the repeat runs; inconclusive = weak or mixed curves; inactive = no such curve, though single readings can be large or run the other way.
% is scaled to controls: 0 for no effect and ±100 for the full control effect.

Sequence of Cytochrome P450 3A4 (Homo sapiens) (P08684 whole entry, looked up): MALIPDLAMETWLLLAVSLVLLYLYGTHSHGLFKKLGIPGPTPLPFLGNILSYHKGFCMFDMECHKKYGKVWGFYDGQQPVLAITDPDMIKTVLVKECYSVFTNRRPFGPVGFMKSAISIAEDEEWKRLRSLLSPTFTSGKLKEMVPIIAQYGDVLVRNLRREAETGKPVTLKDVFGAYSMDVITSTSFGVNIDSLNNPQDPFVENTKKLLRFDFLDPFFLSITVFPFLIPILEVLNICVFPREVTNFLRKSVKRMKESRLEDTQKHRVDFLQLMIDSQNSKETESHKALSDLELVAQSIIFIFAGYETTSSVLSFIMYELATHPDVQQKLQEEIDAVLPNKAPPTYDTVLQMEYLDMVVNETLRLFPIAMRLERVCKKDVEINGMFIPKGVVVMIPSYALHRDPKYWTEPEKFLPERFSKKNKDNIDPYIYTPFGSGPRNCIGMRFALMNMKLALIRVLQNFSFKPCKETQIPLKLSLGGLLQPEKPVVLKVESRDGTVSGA

In the experiment the target is Cytochrome P450 3A4 (Homo sapiens) (UniProt P08684). Nature of the experiment: Cytochrome P450 Family 3 Subfamily A Member 4 (CYP3A4) small molecule antagonists: luciferase reporter qHTS assay (AID 1671201). Also: nearly all actives have a fitted effect of over 50% in size. Conditions: P450-Glo CYP3A4 enzyme, luciferin luminescence, 1 h; series mostly up to 115 µM; activity change, negative = inhibition: at the top concentration. A digest of the protocol:
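P450-Glo CYP3A4 system with proluciferin substrate; compounds preincubated 10 min RT with enzyme-substrate mix, then NADPH regeneration added for 1 h RT. Detection reagent 20 min, luminescence read as relative luminescence units.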
On the technique in general: Reporter assays use an easily measured gene product as a stand-in for the process of interest.
In the case of `CC1=CC(=O)/C(=C(/C)O)C(=O)O1`, the “activity change, negative = inhibition” value was -19.6%.
Still for that read-out and setting: the result for `Oc1ccc(O)c2c(O)cccc12` reads -14.8%.
The same measure, in the same setting: with `OCC1CC2CC1C1CCC(CO)C21` (stereo not drawn) the figure was -0.545%.
Same read-out and setting: the result for `CCc1nn(C2CCCCC2)c2cc(C3(C#N)CCC(C(=O)O)CC3)ccc12` (stereo not drawn) reads 16.7%.
Turning to `CC(=O)OC/C=C/c1ccccc1`, the “activity change, negative = inhibition” value was -1.51%.
For `N=C(N=C(N)N)N1CCOCC1`, the “activity change, negative = inhibition” value is 6.68% [at 52.9 µM].
On the same count and under the same terms, with `CNS(=O)(=O)Cc1ccc2[nH]cc(CCN(C)C)c2c1` the figure was 8.69% [at 52.9 µM]; with `CN(C)CCCNCCCN`, -7.6%; with `NCCCOCCOCCOCCCN`, -32.7%.
Same read-out and setting: with `O=CNc1ccccc1` the figure was 2.49%; with `NC[C@H]1O[C@H](O[C@H]2[C@H](O)[C@@H](O[C@H]3O[C@H](CO)[C@@H](O)[C@H](N)[C@H]3O)[C@H](N)C[C@@H]2N)[C@H](O)[C@@H](O)[C@@H]1O`, 8.95% [at 10.5 µM].
Turning to `Cn1sccc1=O`, the Potency entry was “inactive”.
As to `CNCC[C@@H](Oc1ccccc1C)c1ccccc1`, the “activity change, negative = inhibition” value was -30.6% [at 52.9 µM].
Same read-out and setting: with `Cc1cc(C)c(S(=O)(=O)O)cc1N=Nc1cc(S(=O)(=O)O)c2ccccc2c1O` the figure was 5.7%; with `CC(=O)/C(C)=C/C1C(C)=CCCC1(C)C` (stereo not drawn), 1.37%; with `CC(=O)/C=C/C1C(C)=CCCC1(C)C` (stereo not drawn), 11.1%.
The same measure, in the same setting: the result for `CCOC(=O)CC(=O)c1cc(F)c(Cl)nc1Cl` reads 82.4%.
Same read-out and setting: the result for `CCOC(=S)SSC(=S)OCC` reads 0.73%.
